Results filed as inconclusive are left out. Active and inactive are the calls of the source. Unless noted, calls follow the shape of the full dose curve.
Key:
[1] = Nuclear factor erythroid 2-related factor 2/antioxidant responsive element (Nrf2/ARE) small molecule agonists: qHTS cell viability counter screen in human keratinocytes (AID 1919968; active = well fitted curve in the direction sought with a large enough effect in the repeat runs; an effect the other way counts as inactive or inconclusive; also: nearly all actives have a fitted effect of over 55% in size)
In short: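 KeratinoSens cells (HaCaT keratinocytes stably carrying an ARE-luciferase reporter) were seeded at 1,500 cells/well and rested 5 h at 37 C/5% CO2. They were then exposed to compounds in DMSO for 23 h. Viability was read by CellTiter-Fluor fluorescence after 1 h.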

[2] = Nuclear factor erythroid 2-related factor 2/antioxidant responsive element (Nrf2/ARE) small molecule agonists: luciferase reporter gene qHTS assay in human keratinocytes (AID 1919969); also: nearly all actives have a fitted effect of over 35% in size
[3] = target: Gonadotropin-releasing hormone receptor (Homo sapiens) (UniProt P30968); assay: Human gonadotropin-releasing hormone receptor (GnRHR) small molecule agonists, calcium flux assay in GnRHR-HEK293 cells (AID 1920063); also: nearly all actives have a fitted effect of over 35% in size
Gonadotropin-releasing hormone receptor (Homo sapiens), sequence (P30968 whole entry, looked up): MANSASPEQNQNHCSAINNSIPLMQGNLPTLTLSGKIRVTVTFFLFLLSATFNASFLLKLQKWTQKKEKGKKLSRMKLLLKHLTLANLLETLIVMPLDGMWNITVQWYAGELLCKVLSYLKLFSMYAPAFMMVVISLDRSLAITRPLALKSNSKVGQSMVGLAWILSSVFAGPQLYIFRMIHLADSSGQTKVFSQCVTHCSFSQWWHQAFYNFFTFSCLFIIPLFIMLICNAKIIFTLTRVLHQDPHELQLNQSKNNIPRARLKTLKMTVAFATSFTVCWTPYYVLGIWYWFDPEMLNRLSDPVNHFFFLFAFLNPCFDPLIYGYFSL
In short: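 HEK293 cells stably expressing human GnRHR were plated 18 h at 37 °C, loaded with calcium dye 1 h at 37 °C, then given compound in agonist mode; fluorescence (Ex/Em 480/540) read kinetically for 3 min at 1 s intervals.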

[4] = target: KiSS-1 receptor (Homo sapiens) (UniProt Q969F8); assay: Human kisspeptin (KISS1R) small molecule agonists, calcium flux assay in KISS1R-HEK293 cells (AID 1920064; active = well fitted curve in the direction sought with a large enough effect in the repeat runs; an effect the other way counts as inactive or inconclusive)
KiSS-1 receptor (Homo sapiens), sequence (Q969F8 whole entry, looked up): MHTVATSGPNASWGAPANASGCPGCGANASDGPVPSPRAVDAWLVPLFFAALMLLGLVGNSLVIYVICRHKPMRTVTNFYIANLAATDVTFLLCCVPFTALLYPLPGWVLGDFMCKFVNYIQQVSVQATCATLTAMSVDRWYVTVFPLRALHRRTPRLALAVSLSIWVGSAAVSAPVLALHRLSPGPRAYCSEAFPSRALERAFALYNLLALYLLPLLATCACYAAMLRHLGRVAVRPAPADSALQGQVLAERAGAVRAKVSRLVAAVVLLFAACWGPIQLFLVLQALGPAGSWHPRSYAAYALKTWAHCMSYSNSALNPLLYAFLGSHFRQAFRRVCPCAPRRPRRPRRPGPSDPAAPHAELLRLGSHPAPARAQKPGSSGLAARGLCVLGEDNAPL
In short: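 HEK293 cells stably expressing human KISS1R were plated 18 h at 37 °C, loaded with calcium dye for 1 h at 37 °C, then given compound by pin tool. Fluorescence (Ex/Em 480/540) was read kinetically for 3 min.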

[5] = p53 small molecule agonists, cell-based qHTS assay with human liver microsomes: qHTS cell viability counter screen (AID 1963579); also: nearly all actives have a fitted effect of over 45% in size
In short: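 In this multiplexed counter screen, the reporter plates were subsequently treated with CellTiter-Glo so that cell viability, reflected by luminescence, could be recorded for p53RE-bla cells dosed 16 h with compounds under microsomal activation (HLM and NADPH).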

[6] = p53 small molecule agonists, cell-based qHTS assay with rat liver microsomes: qHTS cell viability counter screen (AID 1963580); also: nearly all actives have a fitted effect of over 45% in size
In short: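 p53RE-bla HCT-116 cells were exposed 16 h at 37 C to compounds with rat liver microsomes (0.5 mg/mL) and NADPH (0.5 mg/mL). Viability was measured in the same wells as ATP content by CellTiter-Glo luminescence.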

[7] = p53 small molecule agonists, cell-based qHTS assay: qHTS cell viability counter screen (AID 1963581); also: nearly all actives have a fitted effect of over 45% in size
In short: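 p53RE-bla HCT-116 cells were exposed to compounds for 16 h at 37 C; after the beta-lactamase FRET read in the same wells, CellTiter-Glo was added and luminescence (intracellular ATP) read after 30 min at room temperature.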

[8] = target: 5-hydroxytryptamine receptor 2A (Homo sapiens) (UniProt P28223); assay: 5-hydroxytryptamine receptor 2A (HTR2A) small molecule antagonists, cell-based qHTS assay (AID 1963586); also: nearly all actives have a fitted effect of over 45% in size; also: potency is read from the fitted curve at half-maximal effect
5-hydroxytryptamine receptor 2A (Homo sapiens), sequence (P28223 whole entry, looked up): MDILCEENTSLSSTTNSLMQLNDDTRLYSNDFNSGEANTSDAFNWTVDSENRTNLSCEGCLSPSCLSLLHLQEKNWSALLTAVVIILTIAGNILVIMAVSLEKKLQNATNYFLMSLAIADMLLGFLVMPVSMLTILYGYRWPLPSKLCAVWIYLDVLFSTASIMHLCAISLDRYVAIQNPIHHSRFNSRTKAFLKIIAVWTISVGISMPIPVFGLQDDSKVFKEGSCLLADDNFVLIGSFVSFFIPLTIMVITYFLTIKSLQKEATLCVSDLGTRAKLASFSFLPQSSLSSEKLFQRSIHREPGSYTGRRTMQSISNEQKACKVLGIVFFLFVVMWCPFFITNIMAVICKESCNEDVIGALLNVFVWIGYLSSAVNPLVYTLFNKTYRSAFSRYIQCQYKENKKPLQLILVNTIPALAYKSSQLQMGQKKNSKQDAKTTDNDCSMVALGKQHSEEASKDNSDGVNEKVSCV
In short: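 Antagonist-mode intracellular calcium assay: DOI (4 nM) added after 5 min compound pre-incubation at room temperature to dye-loaded HTR2A-CHO cells. Fluorescence followed for 3 min, sampled every second.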

[9] = target: 5-hydroxytryptamine receptor 2A (Homo sapiens) (UniProt P28223); assay: 5-hydroxytryptamine receptor 2A (HTR2A) small molecule agonists, cell-based qHTS assay (AID 1963587); also: nearly all actives have a fitted effect of over 30% in size
In short: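 CHO cells stably expressing human HTR2A, plated 18 h, loaded with calcium dye 1 h at 37 C. Agonist mode: compounds added and intracellular calcium fluorescence recorded kinetically for 2 min at 1 sec intervals.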

[10] = target: Muscarinic acetylcholine receptor M1 (Homo sapiens) (UniProt P11229); assay: Cholinergic receptor muscarinic 1 (CHRM1) small molecule antagonists, cell-based qHTS assay (AID 1963588); also: nearly all actives have a fitted effect of over 40% in size
Muscarinic acetylcholine receptor M1 (Homo sapiens), sequence (P11229 whole entry, looked up): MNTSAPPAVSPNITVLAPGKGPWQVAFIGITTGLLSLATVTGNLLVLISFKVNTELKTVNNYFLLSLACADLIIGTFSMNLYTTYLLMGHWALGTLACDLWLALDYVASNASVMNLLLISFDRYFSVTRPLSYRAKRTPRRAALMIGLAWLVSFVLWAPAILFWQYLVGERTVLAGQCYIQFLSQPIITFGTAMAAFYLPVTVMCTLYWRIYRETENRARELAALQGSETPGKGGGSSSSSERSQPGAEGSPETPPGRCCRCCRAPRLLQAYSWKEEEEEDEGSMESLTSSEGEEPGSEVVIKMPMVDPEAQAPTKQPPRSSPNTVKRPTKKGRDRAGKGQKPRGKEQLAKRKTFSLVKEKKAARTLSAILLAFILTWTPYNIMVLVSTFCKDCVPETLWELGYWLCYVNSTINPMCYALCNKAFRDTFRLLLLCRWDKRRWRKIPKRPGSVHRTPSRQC
In short: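 CHRM1-CHO calcium-flux assay, antagonist mode. Cells were seeded 18 h, dye-loaded 1 h at 37 C and given compound for 5 min at RT, then acetylcholine was added at 50nM. FDSS fluorescence was read 3 min; 15 concentrations, three runs.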

[11] = target: Muscarinic acetylcholine receptor M1 (Homo sapiens) (UniProt P11229); assay: Cholinergic receptor muscarinic 1 (CHRM1) small molecule agonists, cell-based qHTS assay (AID 1963589); also: nearly all actives have a fitted effect of over 35% in size; also: potency is read from the fitted curve at half-maximal effect
In short: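 CHO cells stably expressing human CHRM1, seeded 18 h at 37 C/5% CO2, dye-loaded 1 h at 37 C, then given compound in agonist mode; intracellular calcium fluorescence read kinetically at 1 s intervals. Fifteen concentrations, three independent runs.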

[12] = cAMP Responsive Elements (CRE) small molecule agonists, cell-based qHTS assay (AID 1963590); also: potency is read from the fitted curve at half-maximal effect
In short: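 CRE-bla HEK 293T cells in DMEM with 10% dialyzed FBS, NEAA, pyruvate and 25 mM HEPES were plated 18 h at 37 C/5% CO2, then exposed to compounds in DMSO for 3 h before LiveBLAzer B/G FRET substrate addition.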

[13] = cAMP Responsive Elements (CRE) small molecule antagonists, cell-based qHTS assay (AID 1963591; active = well fitted inhibition curve with a large enough effect in the signal ratio in the repeat runs, not every such curve was filed as active; the % refers to the signal ratio)
In short: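 CRE-bla HEK293T cells were plated 18 h at 37 °C/5% CO2, pinned with compound in DMSO, then stimulated with NKH477 at 0.25 uM final for 3 h. LiveBLAzer B/G FRET substrate was added and plates incubated 2 h at room temperature.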

[14] = target: Beta-2 adrenergic receptor (Homo sapiens) (UniProt P07550); assay: Adrenergic beta2 receptor (ADRB2) small molecule antagonists, cell-based qHTS assay (AID 1963592); also: series mostly up to about 92 µM; nearly all actives have a fitted effect of over 50% in size
Beta-2 adrenergic receptor (Homo sapiens), sequence (P07550 whole entry, looked up): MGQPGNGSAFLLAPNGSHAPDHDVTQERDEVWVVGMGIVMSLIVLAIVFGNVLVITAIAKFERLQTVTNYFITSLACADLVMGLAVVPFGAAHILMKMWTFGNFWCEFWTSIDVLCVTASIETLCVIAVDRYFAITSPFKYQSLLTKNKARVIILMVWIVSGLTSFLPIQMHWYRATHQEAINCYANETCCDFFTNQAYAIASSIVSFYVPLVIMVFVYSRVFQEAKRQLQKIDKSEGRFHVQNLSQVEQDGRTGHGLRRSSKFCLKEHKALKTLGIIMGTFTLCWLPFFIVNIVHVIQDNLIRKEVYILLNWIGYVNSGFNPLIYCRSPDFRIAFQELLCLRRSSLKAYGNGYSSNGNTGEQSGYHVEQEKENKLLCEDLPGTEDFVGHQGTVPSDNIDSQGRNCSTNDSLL
In short: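 Cells (CHO, stable ADRB2 overexpression) incubated 18-20hr at 37C; compounds added from DMSO; agonist mix (1nM isoproterenol, 100uM IBMX, 25uM Ro-20-1724) added; 0.5hr RT; d2-cAMP and anti-cAMP-cryptate added; 1hr RT; 665/615 nm read.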

[15] = target: Beta-2 adrenergic receptor (Homo sapiens) (UniProt P07550); assay: Adrenergic beta2 receptor (ADRB2) small molecule agonists, cell-based qHTS assay (AID 1963593);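 also: CHO cells stably overexpressing human ADRB2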
In short: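 CHO cells stably over-expressing ADRB2 were plated overnight at 37C, then dosed with compounds plus a stimulation mix containing 100uM IBMX and 25uM Ro-20-1724 for 0.5hr at room temperature. cAMP was measured by HTRF competition, 1hr.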

[16] = target: D(2) dopamine receptor (Homo sapiens) (UniProt P14416); assay: Dopamine D2 receptor (DRD2) small molecule agonists, cell-based qHTS assay (AID 1963594); also: nearly all actives have a fitted effect of over 35% in size
D(2) dopamine receptor (Homo sapiens), sequence (P14416 whole entry, looked up): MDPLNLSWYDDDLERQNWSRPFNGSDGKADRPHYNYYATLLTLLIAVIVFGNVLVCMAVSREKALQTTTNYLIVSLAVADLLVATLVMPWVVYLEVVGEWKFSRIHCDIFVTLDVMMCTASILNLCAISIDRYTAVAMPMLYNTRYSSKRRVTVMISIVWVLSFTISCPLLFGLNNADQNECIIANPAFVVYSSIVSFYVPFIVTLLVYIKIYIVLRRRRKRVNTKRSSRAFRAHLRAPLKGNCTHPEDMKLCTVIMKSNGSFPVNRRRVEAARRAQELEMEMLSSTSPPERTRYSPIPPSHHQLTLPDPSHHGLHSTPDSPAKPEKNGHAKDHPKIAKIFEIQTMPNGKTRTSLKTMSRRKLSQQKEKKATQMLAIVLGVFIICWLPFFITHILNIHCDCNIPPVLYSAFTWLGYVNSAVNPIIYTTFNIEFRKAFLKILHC
In short: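 HEK293 cells stably expressing human DRD2, pre-treated with PDE inhibitor Ro20-1724 (0.1 mM final) and compound 10 min at room temperature, then stimulated with NKH477 (200nM […]) for 30 min. cAMP read by HTRF (665/620 nm).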

[17] = target: D(2) dopamine receptor (Homo sapiens) (UniProt P14416); assay: Dopamine D2 receptor (DRD2) small molecule antagonists, cell-based qHTS assay (AID 1963595; active = well fitted inhibition curve with a large enough effect in the signal ratio in the repeat runs, with a control signal flat; the % refers to the signal ratio)
In short: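 HTRF cAMP read-out at 665 and 620 nm emission (340 nm excitation). Antagonist mode: compounds were tested against 12 nM quinpirole in DRD2-HEK293 cells, with 200 nM NKH477 raising cAMP and 0.1 mM Ro20-1724 blocking its breakdown.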

[18] = p53 small molecule agonists, cell-based qHTS assay with rat liver microsomes (AID 1963578)
In short: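 With rat liver microsomes and NADPH present (0.5 mg/mL final each), p53RE-bla cells are treated with compound for 16 h at 37 C. LiveBLAzer detection mixture is then applied for 2 h at room temperature in the dark.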

[19] = p53 small molecule agonists, cell-based qHTS assay (AID 1963582; active = well fitted activation curve with a large enough effect in the signal ratio in the repeat runs, not every such curve was filed as active; the % refers to the signal ratio)
In short: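 p53RE-bla beta-lactamase reporter cells rested 5 h at 37 C/5% CO2, then received compounds in DMSO by pin transfer and were incubated 16 h at 37 C. LiveBLAzer B/G FRET substrate was loaded for 2 h at room temperature before fluorescence reading.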

[20] = G protein-coupled receptor (GPCR) small molecule agonists, calcium flux assay: HEK293 wild type cell line counter screen (AID 1920065)
In short: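 Cells were plated and cultured 18 h at 37 C/5% CO2, then loaded with calcium dye for 1 h at 37 C. Compounds in DMSO were pin-transferred in agonist mode, and fluorescence (Ex/Em 480/540) was read kinetically for 3 min at 1 s intervals.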

Measured: Potency

CCCCN(CCC(=O)OCC)C(C)=O
not listed: [18] | [19] | [20]
inactive: all other assays above

CN(C)CCN(Cc1ccccc1)c1ccccn1
active: [8] 7.29 µM
not listed: [7] | [10] | [19] | [20]
inactive: all other assays above

COc1cc(-c2ccc(=O)[nH]n2)ccc1OC(F)F
active: [11] 0.0038 µM | [12] 13.3 µM
not listed: [7] | [8] | [14] | [20]
inactive: all other assays above

Cc1nc([N+](=O)[O-])cn1-c1ccc([N+](=O)[O-])cc1
not listed: [17] | [18] | [19] | [20]
inactive: all other assays above

COCCc1ccc(OCC2CO2)cc1 (configuration not stated)
not listed: [14] | [16] | [19] | [20]
inactive: all other assays above

CCCNC(C)C(=O)Nc1c(C)csc1C(=O)OC (configuration not stated)
not listed: [5] | [7] | [13] | [20]
inactive: all other assays above

CC1=C(C(=O)O)N2C(=O)[C@@H](NC(=O)[C@H](N)c3ccccc3)[C@H]2SC1
not listed: [5] | [6] | [8] | [9] | [10] | [11] | [18]
inactive: all other assays above

O=C(NN1CCCC1)NS(=O)(=O)c1ccc(Cl)cc1
not listed: [17] | [18] | [19] | [20]
inactive: all other assays above

CC/C=C\CCOC(C)OCC (configuration not stated)
not listed: [5] | [9] | [15] | [19] | [20]
inactive: all other assays above

CCCCNCCCC
not listed: [13] | [15] | [18] | [20]
inactive: all other assays above

CCCCOC(=O)c1ccccc1
not listed: [16] | [17] | [20]
inactive: all other assays above

O=C(c1ccccc1)c1ccc(O)cc1
not listed: [5] | [6] | [12] | [15] | [18] | [19]
inactive: all other assays above

COC(=O)C1=C(C)NC(C)=C(C(=O)OCC(C)=O)C1c1ccccc1[N+](=O)[O-] (configuration not stated)
not listed: [5] | [15] | [20]
inactive: all other assays above

Cn1cnc2c(=O)[nH]c(N)nc21
not listed: [5] | [7] | [10] | [18] | [19]
inactive: all other assays above

CCOC(=O)OC(C)OC(=O)[C@@H]1N2C(=O)[C@@H](NC(=O)[C@H](N)c3ccccc3)[C@H]2SC1(C)C (some centres not stated)
not listed: [5] | [7] | [8] | [14] | [15] | [18] | [19]
inactive: all other assays above

CO[Si](C)(OC)OC
not listed: [5] | [6] | [13] | [15] | [18] | [19]
inactive: all other assays above

Reference: PubChem BioAssay (Tox21)
